# In PubChem BioAssay:
# Calls of active or inactive are those of the source. Unless noted, no rule for the calls is given here.
# Experiments:
# [1] = enhancers of glutamate uptake in motor neurons, MN-1 cell line (AID 1612); conditions: MN-1 motor neuron cells, stronger effect = higher value;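 also: tested at 1 µM final; 0% = mean of DMSO vehicle wells on each plate; positive means more glutamate uptake than control and negative means less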
# [2] = suppressors of polyglutamine aggregation in yeast, 75Q-TubH (AID 1616); conditions: S. cerevisiae 75Q-TubH polyglutamine aggregation suppression; stronger effect = higher value
# [3] = circadian clock period modulators, cell-based, LOPAC library, luminescence reporter (AID 2774); conditions: circadian reporter cells, at 7 µM, actives lie on both sides;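 also: values are relative to mean of DMSO wells on each plate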
# [4] = hESC survival regulators, cell-based (AID 493140); conditions: human embryonic stem cell survival screen; stronger effect = higher value;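 also: cells exposed to compounds for four days before counting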
# [5] = antimalarial activity against Dd2 strain (AID 2302;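 active = growth inhibition above 50% at the single 2 µM test dose, taken to imply half-maximal potency below 2 µM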;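 also: 0% = DMSO untreated growth and 100% = chloroquine plus artemisinin killed control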); conditions: P. falciparum Dd2 in RBCs, LDH growth readout, 72 h; at 2 µM; stronger effect = higher value
# [6] = HepG2 cytotoxicity, primary screen, cytotoxicity control for P. falciparum antimalarial project, cell-based, ATP luminescence (AID 2303;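 active = inhibition above 50%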;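 also: 0% = DMSO wells and 100% = digitonin-killed cells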); conditions: HepG2 viability, 24-48 h, at 10 µM, stronger effect = higher value
# [7] = biological target: L-lactate dehydrogenase (Plasmodium falciparum (isolate CDC / Honduras)) (UniProt Q27743); assay: PfLDH activity inhibition – cell lysate, 3D7 strain, counter-screen for P. falciparum growth inhibition project (AID 2304);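 also: 0% = vehicle and 100% = reference inhibitor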; conditions: P. falciparum 3D7 crude extract, LDH APAD/NBT absorbance; at 2 µM; stronger effect = higher value
# [8] = inhibition of 3D7 malaria parasite growth – strain 3D7 (AID 2306);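 also: 0% = DMSO wells and 100% = chloroquine plus artemisinin control wells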; conditions: P. falciparum 3D7 erythrocytic growth, LDH absorbance, 72 h; at 2 µM; stronger effect = higher value
# Sequence of L-lactate dehydrogenase (Plasmodium falciparum (isolate CDC / Honduras)) (Q27743 whole entry, looked up): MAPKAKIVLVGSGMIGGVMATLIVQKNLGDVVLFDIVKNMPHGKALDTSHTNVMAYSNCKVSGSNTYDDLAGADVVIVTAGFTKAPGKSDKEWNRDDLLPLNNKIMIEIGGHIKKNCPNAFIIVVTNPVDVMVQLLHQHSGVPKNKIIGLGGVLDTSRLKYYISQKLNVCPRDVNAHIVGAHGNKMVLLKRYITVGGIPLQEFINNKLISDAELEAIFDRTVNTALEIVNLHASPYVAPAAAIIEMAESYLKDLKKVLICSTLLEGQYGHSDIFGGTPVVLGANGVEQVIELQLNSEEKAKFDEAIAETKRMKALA
smiles,measurement,setting,value
Cc1ccc(C(C)C)cc2c(C)ccc1-2,glutamate uptake change,[1],4.08%
same,aggregation suppression score,[2],-1.39
Cc1nc2sccn2c(=O)c1CCN1CCC(=C(c2ccc(F)cc2)c2ccc(F)cc2)CC1,glutamate uptake change,[1],29.6%
same,aggregation suppression score,[2],1.39
same,period change,[3],0.08 h (inactive)
CC1=CC(=O)c2ccccc2C1=O,glutamate uptake change,[1],-13.7%
same,aggregation suppression score,[2],0.00728
same,survival,[4],2.42 (inactive)
Nc1ccc(N=Nc2ccccc2)c(N)n1,glutamate uptake change,[1],-9.75%
same,aggregation suppression score,[2],1.49
same,survival,[4],4 (inactive)
COc1cc2c(cc1OC)-c1cc(=Nc3c(C)cc(C)cc3C)n(C)c(=O)n1CC2,growth inhibition,[5],29% (inactive)
same,inhibition,[6],14% (inactive)
same,inhibition,[7],0% (inactive)
same,growth inhibition,[8],92% (active)
same,period change,[3],0.41 h (inactive)
COc1ccc(CCN2CCC(Nc3nc4ccccc4n3Cc3ccc(F)cc3)CC2)cc1,glutamate uptake change,[1],31.2%
same,aggregation suppression score,[2],1.26
same,survival,[4],1.58 (inactive)
CCCCOc1cc(C(=O)NCCN(CC)CC)c2ccccc2n1,glutamate uptake change,[1],-13.8%
same,aggregation suppression score,[2],1.32
same,survival,[4],7.17 (inactive)
CCOc1ccc2nc3cc(N)ccc3c(N)c2c1,growth inhibition,[5],70% (active)
same,inhibition,[6],8% (inactive)
same,inhibition,[7],0% (inactive)
same,growth inhibition,[8],98% (active)
CN(C)CC[C@@H](c1ccc(Cl)cc1)c1ccccn1,period change,[3],-0.255 h (inactive)
CCCCCCCCNC(C)C(O)c1ccc(SC(C)C)cc1 (stereo not given),glutamate uptake change,[1],-7.34%
same,aggregation suppression score,[2],0.0242
same,survival,[4],0.25 (inactive)
CCCCc1ccc2nc(NC(=O)OC)[nH]c2c1,growth inhibition,[5],1% (inactive)
same,inhibition,[6],26% (inactive)
same,inhibition,[7],-3% (inactive)
same,growth inhibition,[8],98% (active)
same,survival,[4],1 (inactive)
O=C1C(O)=C(O)C(=O)C(O)=C1O,glutamate uptake change,[1],5.54%
same,aggregation suppression score,[2],1.42
same,survival,[4],4.75 (inactive)
O=C(Nc1cccc(C2=NCCN2)c1)Nc1cccc(C2=NCCN2)c1,growth inhibition,[5],99% (active)
same,inhibition,[6],16% (inactive)
same,inhibition,[7],7% (inactive)
same,growth inhibition,[8],98% (active)
CCCCOc1ccc(C(=O)CCN2CCCCC2)cc1,glutamate uptake change,[1],1.68%
same,aggregation suppression score,[2],1.27
same,survival,[4],4.92 (inactive)
